Data on 7 molecules can be found in PubChem BioAssay (NCATS).

Inconclusive results are not listed. Calls of active or inactive are those of the source. Unless noted, calls come from the whole dose curve; as a rule, active = well fitted curve in the direction sought with a large enough effect; inconclusive = small, poorly fitted or top-dose-only effect, or another doubt; inactive = no such curve, though single readings can be large; an effect the other way counts as inactive or inconclusive.

Assay [1] in a line: Cell Viability - N2a (AID 540).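 Note: plate controls were DMSO alone for no effect and tamoxifen control for full effect; nearly all actives have a fitted effect of over 45% in size.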 The conditions noted are these: N2a mouse neuroblastoma cell viability; activity change, negative = cytotoxicity: at 92.2 µM (top of the series). The method in brief:
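CellTiter-Glo ATP luminescence, read 20 min after reagent at room temperature, reported viability following 40 h compound treatment at 37 °C. N2a mouse neuroblastoma cells seeded 1500/well; Hill equation gave AC50.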

Assay [2] in a line: Cell Viability - SH-SY5Y (AID 544).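 Note: cells exposed to compound for 40 hours; 0% = DMSO alone and -100% = 100 µM tamoxifen; nearly all actives have a fitted effect of over 55% in size.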 The conditions noted are these: SH-SY5Y neuroblastoma cell viability; viability change, negative = cytotoxic: at 92.2 µM (top of the series). The method, boiled down:
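Cytotoxicity measured via ATP-dependent luciferase luminescence (CellTiter-Glo) following 40 h, 37 °C exposure of 1500 SH-SY5Y cells per well. Concentration-response data were fitted with the standard Hill equation to give AC50.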

Assay [3] can be described thus: Cell Viability - Renal Proximal Tubule (AID 545).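 Note: cells exposed to compound for 40 hours; 0% = DMSO only and -100% = 100 µM tamoxifen; nearly all actives have a fitted effect of over 40% in size.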 The method in brief: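 Viability taken as intracellular ATP (CellTiter-Glo luminescence) after 40 hr, 37 °C compound treatment of primary proximal tubule cells from rat kidney, 1000 cells/well; Hill-equation fits of qHTS concentration-response data gave AC50.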
The target in assay [4] is Cytochrome P450 3A4 (Homo sapiens) (UniProt P08684). Description: qHTS Assay for Inhibitors and Substrates of Cytochrome P450 3A4 (AID 884). Note: % is set by controls: 0 for no effect and ±100 for the full control effect; nearly all actives have a fitted effect of over 50% in size. The method, boiled down: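 Luminescent readout of luciferin produced by CYP3A4 (20 nM) dealkylation of Luciferin-PPXE, 25 uM (its KM). NADPH-driven reaction ran 60 min at RT after 10 min compound preincubation; data scaled to 57 uM ketoconazole as 100% inhibition.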
Cytochrome P450 3A4 (Homo sapiens), sequence (P08684 whole entry, looked up): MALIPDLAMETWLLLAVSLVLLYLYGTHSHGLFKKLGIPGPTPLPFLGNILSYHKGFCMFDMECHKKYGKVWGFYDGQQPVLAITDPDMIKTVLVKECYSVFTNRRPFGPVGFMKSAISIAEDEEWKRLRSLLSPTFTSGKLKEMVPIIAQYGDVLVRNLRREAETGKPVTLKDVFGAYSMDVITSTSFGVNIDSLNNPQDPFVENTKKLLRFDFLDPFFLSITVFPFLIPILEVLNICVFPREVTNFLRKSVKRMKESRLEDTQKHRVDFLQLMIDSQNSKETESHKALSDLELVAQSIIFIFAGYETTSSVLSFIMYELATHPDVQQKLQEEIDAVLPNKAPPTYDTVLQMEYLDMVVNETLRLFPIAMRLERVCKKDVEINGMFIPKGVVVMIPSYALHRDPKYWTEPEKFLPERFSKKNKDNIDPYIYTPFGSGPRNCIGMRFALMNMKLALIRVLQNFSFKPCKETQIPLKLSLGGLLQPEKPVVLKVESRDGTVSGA
(In general: qHTS replaces the single test concentration by a dilution series.)

Assay [5] can be described thus: Cell Viability - LYMP2-001 (AID 921).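 Note: 0% = DMSO only and full inhibition = tetraoctylammonium bromide control wells; nearly all actives have a fitted effect of over 70% in size.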 The method, boiled down:
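Cellular ATP loss read by luciferase luminescence after 24 h compound exposure at 37 C in complete medium. LYMP2-001 lymphoblastoid cells, 2500/well; qHTS concentration-response data fitted with Hill equation for AC50.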

Assay [6] in a line: Cell Viability - LYMP2-003 (AID 965).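 Note: cells exposed to compounds for 24 h before reading; 0% = DMSO only and full effect = 92 µM tetraoctylammonium bromide; nearly all actives have a fitted effect of over 50% in size.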 The method, boiled down: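 CellTiter-Glo luminescence quantified ATP loss after 24 h compound treatment of LYMP2-003 lymphoblastoid cells at 37 C. Titration series were fitted with the standard Hill equation to give AC50.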
The nature of assay [7]: Cell Viability - LYMP2-015 (AID 971).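 Note: 0% = DMSO only and full effect = 92 µM tetraoctylammonium bromide; nearly all actives have a fitted effect of over 55% in size.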 The method, boiled down: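 Cytotoxicity readout: decrease in intracellular ATP (CellTiter-Glo luminescence) in 2500 LYMP2-015 lymphoblastoid cells/well after 24 h compound exposure at 37 C. Concentration-response data fitted with the standard Hill equation to give AC50.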
Assay [8] is described as follows: Cell Viability - LYMP2-019 (AID 973).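 Note: 0% = DMSO alone and full effect = 92 µM tetraoctylammonium bromide; nearly all actives have a fitted effect of over 55% in size.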 The method, boiled down: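 AC50 values come from Hill-equation fits of luminescent intracellular ATP (CellTiter-Glo, 30 min, room temperature) following 24 h compound exposure at 37 C. Cells: LYMP2-019 lymphoblastoid line, 2500 per well, in complete culture medium.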
Assay [9] can be described thus: Cell Viability - LYMP2-002 (AID 977).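 Note: plate controls were DMSO only for no effect and 92 µM tetraoctylammonium bromide for full effect.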 The method, boiled down: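 Human lymphoblastoid cells (2500/well) in complete medium were preincubated 5 hr at 37 C, then exposed to compounds for 24 hr at 37 C. Intracellular ATP was read by CellTiter-Glo luminescence; AC50 came from Hill-equation concentration-response fits.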
The nature of assay [10]: Cell Viability - LYMP2-008 (AID 980). Note: % is set by controls: 0 for no effect and ±100 for the full control effect; nearly all actives have a fitted effect of over 60% in size. The method in brief:
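Cytotoxicity determined from ATP-dependent luciferase luminescence (CellTiter-Glo) following 24 h compound exposure of human lymphoblastoid LYMP2-008 cells at 37 C. Concentration-response data fitted to the Hill equation to give AC50.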

Assay [11] can be described thus: Cell Viability - LYMP2-010 (AID 981). Note: % is set by controls: 0 for no effect and ±100 for the full control effect; nearly all actives have a fitted effect of over 55% in size. The method, boiled down:
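CellTiter-Glo ATP luminescence measured cytotoxicity after 24 h compound exposure at 37 C. LYMP2-010 cells were seeded at 2500/well, with tetraoctylammonium bromide as control; concentration-response curves gave AC50 values by the Hill equation.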

A short description of assay [12]: Cell Viability - LYMP2-012 (AID 982).
Assay [13] in a line: Cell Viability - LYMP2-020 (AID 986). The method, boiled down:
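Cytotoxicity in qHTS format: luminescent ATP readout from CellTiter-Glo after 24 h compound exposure at 37 C in complete medium. LYMP2-020 lymphoblastoid cells were seeded at 2500/well; concentration-response data fitted to the Hill equation for AC50.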

Assay [14] is described as follows: Cell Viability - LYMP2-022 (AID 987). The method, boiled down: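 Cytotoxicity read as decreased cellular ATP (CellTiter-Glo luminescence, 30 min room temperature) after 24 hours compound exposure of 2500 lymphoblastoid LYMP2-022 cells/well at 37 C. Concentration-response data fitted with standard Hill equation for AC50.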
Assay [15] in a line: Cell Viability - LYMP1-002 - Assay at 40 hr (AID 994).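 Note: 0% = DMSO only and full inhibition = 92 µM tetraoctylammonium bromide; nearly all actives have a fitted effect of over 60% in size.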 The method, boiled down:
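Cytotoxicity was read as loss of cellular ATP (CellTiter-Glo luminescence) after 40 hr compound exposure at 37 C of 2500 LYMP1-002 lymphoblastoid cells per well. Concentration-response data were fitted with the standard Hill equation to give AC50.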

Assay [16] in a line: qHTS assay for small molecule agonists of retinoid X receptor alpha signaling (AID 588544). The conditions noted are these: HEK293T RXRa-UAS-bla, beta-lactamase reporter, 18 h; 530 nm emission.
Assay [17] in a line: qHTS assay for small molecule antagonists of retinoid X receptor alpha signaling (AID 588546; active = well fitted inhibition curve with a large enough effect in the signal ratio, with a control signal flat, not every such curve was filed as active; the % refers to the signal ratio;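 note: cells stimulated with 9-cis-retinoic acid as agonist; % is set by controls: 0 for no effect and ±100 for the full control effect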). The conditions noted are these: HEK293T RXRa-UAS-bla, beta-lactamase ratio, antagonist mode; measured here: W530 green channel, cytotoxicity proxy. The method in brief: (§1)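 Beta-lactamase reporter inhibition, read as CCF4 fluorescence ratio (ex 405, em 460/530 nm) after 2 h at RT. HEK293T UAS-bla cells, 2500/well, were stimulated with 9-cis-RA at 500 or 100 nM final alongside test compound for 18 h at 37 C.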

In assay [18] the target is Retinoic acid receptor RXR-alpha (Homo sapiens) (UniProt P19793). The assay is described as above. The conditions noted are these: HEK293T RXRa-UAS-bla, beta-lactamase ratio, antagonist mode. The method, boiled down:
as §1

Assay [19] deals with Tumor necrosis factor (Homo sapiens) (UniProt P01375). The assay can be described thus: qHTS assay to identify small molecules that stimulate Tumor Necrosis Factor-alpha (TNF-alpha) secretion (AID 651757; active = well fitted curve in the direction sought with a large enough effect in the signal ratio; the % refers to the signal ratio; note: 0% is about no effect). The method in brief: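 Secreted TNF-alpha quantified by TR-FRET sandwich of two labeled anti-TNF-alpha antibodies, incubated 3 hr at room temperature. Preceded by 17 hr, 37 C compound treatment of THP-1 cells at 3000 cells/well.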
Tumor necrosis factor (Homo sapiens), sequence (P01375 whole entry, looked up): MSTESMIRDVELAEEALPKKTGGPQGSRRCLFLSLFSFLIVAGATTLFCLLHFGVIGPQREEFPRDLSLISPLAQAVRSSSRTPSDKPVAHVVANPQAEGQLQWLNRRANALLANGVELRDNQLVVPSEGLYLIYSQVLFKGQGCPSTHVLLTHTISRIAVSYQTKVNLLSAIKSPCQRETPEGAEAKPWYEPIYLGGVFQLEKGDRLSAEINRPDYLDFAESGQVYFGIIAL

The nature of assay [20]: qHTS assay for small molecule antagonists of the retinoid-related orphan receptor gamma (ROR-gamma) signaling pathway - cell viability counter screen (AID 720652; active = well fitted curve in the direction sought with a large enough effect in the repeat runs; an effect the other way counts as inactive or inconclusive;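 note: CHO reporter cells with doxycycline-induced ROR-gamma expression; compound exposure lasted 16 hr before ATP read; % is set by controls: 0 for no effect and ±100 for the full control effect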). The method in brief:
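Cytotoxicity counter screen: intracellular ATP (CellTiter-Glo luminescence) measured in the doxycycline-induced CHO RORE-luciferase reporter line after 16 hr compound exposure at 37 C, 5% CO2.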

Retinoic acid receptor RXR-alpha (Homo sapiens), sequence (P19793 whole entry, looked up): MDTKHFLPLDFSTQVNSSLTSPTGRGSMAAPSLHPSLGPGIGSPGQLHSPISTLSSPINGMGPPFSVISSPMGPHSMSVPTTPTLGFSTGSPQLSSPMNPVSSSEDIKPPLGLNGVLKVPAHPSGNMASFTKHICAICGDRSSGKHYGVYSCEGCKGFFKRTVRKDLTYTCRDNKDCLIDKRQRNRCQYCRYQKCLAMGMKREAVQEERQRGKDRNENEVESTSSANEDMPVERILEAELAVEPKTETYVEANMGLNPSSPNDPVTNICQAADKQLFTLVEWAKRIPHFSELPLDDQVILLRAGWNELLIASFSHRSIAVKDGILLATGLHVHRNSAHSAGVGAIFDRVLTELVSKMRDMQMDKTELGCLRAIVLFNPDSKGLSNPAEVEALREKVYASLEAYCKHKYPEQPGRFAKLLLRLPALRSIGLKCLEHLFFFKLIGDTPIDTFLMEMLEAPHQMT

With `Cc1ccc(N)cc1C`, the Potency result in [1], in assay [2], in assay [4], in [5], in assay [6] and in [7] was “inactive” in each case. Also, the Potency entry in [8], in assay [9], in assay [10], in assay [11], in assay [12] and in assay [13] was “inactive” each time. For the same molecule, the Potency result in assay [14], in assay [15] and in [20] was “inactive” each time. Moreover, the result in [3] and in assay [19] was inactive. The max response in [16] was -0.563%; in assay [17] it was -3.11%; in assay [18], -2% (inactive).

In the case of `O=[N+]([O-])c1cccc2c([N+](=O)[O-])cccc12`, the Potency entry in [1], in [2], in assay [4], in assay [5], in [6] and in assay [7] was “inactive” each time. The Potency entry in [8], in assay [9], in assay [10], in assay [11], in assay [12] and in assay [13] was “inactive” throughout. In addition, the Potency entry in assay [14], in [15] and in assay [20] was “inactive” throughout. For the same molecule, the outcome in assay [3] and in assay [19] was inactive. In addition, the results for the max response in [16], in assay [17] and in [18] were -11.5%, -12.9% and 7.28% (inactive), respectively.

Consider `C/C=C/CC#N`, for which the Potency result in assay [1], in assay [2], in [4], in assay [5], in assay [6] and in assay [7] was “inactive” in each case. The Potency result in [8], in assay [9], in assay [10], in assay [11], in assay [12] and in [13] was “inactive” throughout. For the same molecule, the Potency entry in assay [14], in assay [15] and in assay [20] was “inactive” throughout. Further, the call in assay [3] and in [19] was inactive. For the same molecule, the max response in [16] is -10.7%; in [17], 5.46%; in [18], 13.1% (inactive).

For the molecule `O=P(OCCCl)(OCCCl)OCCCl`, the Potency entry in assay [1], in assay [2], in assay [4], in [5], in [7] and in assay [8] was “inactive” in each case. The Potency entry in assay [9], in assay [10], in assay [11], in assay [12], in [13] and in [14] was “inactive” each time. Further, the Potency entry in [15] and in [20] was “inactive” throughout. Also, the molecule was called inactive in assay [3] and in [19]. Moreover, the max response is -20% in assay [16], -9.97% in assay [17] and 7.26% (inactive) in assay [18].

For the molecule `[N-]=[N+]=[N-]`, the Potency entry in [2], in assay [4], in assay [5], in [6], in assay [7] and in [8] was “inactive” throughout. Further, the Potency entry in assay [9], in assay [10], in assay [11], in [12], in [13] and in assay [14] was “inactive” in each case. The Potency result in assay [15] and in assay [20] was “inactive” each time. Further, the outcome in assay [3] and in assay [19] was inactive. For the same molecule, the max response in assay [16] is -2.08%; in assay [17], -3.73%; in assay [18] it was 13.8% (inactive).

For `COc1ccc(C=O)cc1`, the Potency entry in assay [1], in assay [2], in assay [4], in [5], in assay [6] and in assay [7] was “inactive” in each case. Besides, the Potency entry in [8], in assay [10], in [11], in assay [12], in assay [13] and in assay [14] was “inactive” throughout. Moreover, the Potency result in assay [15] and in [20] was “inactive” each time. Also, the molecule was classed as inactive in assay [3] and in assay [19]. Besides, the max response in [16] is -0.469%; in assay [17], 3.67%; in [18] it was 14.5% (inactive).

As for `COC(=O)c1ccccc1N`, the Potency entry in assay [1], in assay [2], in assay [4], in [5], in [6] and in [8] was “inactive” throughout. Besides, the Potency result in assay [9], in [10], in [11], in assay [12], in assay [13] and in assay [14] was “inactive” in each case. Further, the Potency entry in assay [15] and in [20] was “inactive” in each case. Further, the molecule was called inactive in [3] and in assay [19]. The max response was -15.1% in [16], 0.965% in assay [17] and 17.4% (inactive) in [18].
